# Values joined by “and” are separate entries in the source; they are usually repeats but may differ in a detail not shown here. Identical values can stand only once. Active and inactive are the calls of the source. Calls come from the whole dose curve; as a rule, active = well fitted curve in the direction sought with a large enough effect; inactive = no such curve, though single readings can be large or run the other way.
# System: 4-diphosphocytidyl-2-C-methyl-D-erythritol kinase IspE (bacterial, species not stated)
# Assay: Confirmatory Assay for Inhibitors of Human Galactokinase (GALK): CDP-Me assay counterscreen for probe SAR
# Conditions: Kinase-Glo ATP luminescence, 1 h
# Description: NIH Molecular Libraries Probe Production Centers Network [MLPCN] NIH Chemical Genomics Center [NCGC] MLPCN Grant: R03 MH085689-01 Assay Submitter (PI): Kent Lai (University of Utah School of Medicine, 50 N Mario Capecchi Drive, Salt Lake City, UT 84132) NCGC Assay Overview The GHMP kinase family is a unique class of important enzymes that plays an essential role in many metabolic processes. It contains more than 170 protein members among which are the galactokinase (GALK) and the CMK enzymes. GALK plays a crucial role in galactose processing and is a potential therapeutic target for Classic Galactosemia (OMIM: 230400). CMK is involved for the non-mevalonate synthesis of isoprenoids precursors and natural products like sterols or ubiquinones which are important to many biological functions. Although the sequence identity between GALK and CMK is low, the three-dimensional structures and active sites are highly similar. Therefore to determine the validity and selectivity of an active compound observed in the GALK qHTS screen (AID: 1868), a bioluminescent counter-screen targeting bacterial CMK was developed. In addition, because the mevalonate independent synthesis of isoprenoids are more prevalent in opportunistic pathogens such as bacteria, CMK is a potential novel therapeutic target where selective inhibitors could be used to determine potential antibacterial effects. The CMK (provided by Kent Lai) was assayed using ATP and 4-diphosphocytidyl-2-C-methyl-D-erythritol (CDP-ME; Echelon, cat# I-M052) as substrates. Promega Kinase-Glo Plus (cat# V3774) technology was used to detect the residual ATP following kinetic reaction. Briefly, the Kinase-Glo Plus contains Ultra-Glo [5] luciferase and D-luciferin which generates a bioluminescence signal from the remaining ATP.
# NCGC Assay Protocol Summary: Three uL/well of substrate solution (15 uM ATP, 30 uM CDP-ME, 20 mM HEPES pH8.0, 5 mM MgCl2, 40 mM KCl, 1 mM DTT, 0.01% BSA final concentration) was dispensed into 1536-well, assay plates (Greiner, solid white medium-binding plates) with Aurora Discovery BioRAPTR Flying Reagent Dispenser (FRD; Beckton-Dickenson). Compound and control solutions (23 nL) were transferred to the assay plate using the Kalypsys 1536-pin tool. One uL/well enzyme solution (0.25 ug/mL CDP-Me kinase, 20 mM HEPES pH8.0, 5 mM MgCl2, 40 mM KCl, 1 mM DTT, 0.01% BSA final concentration) was then added using the FRD yielding a total kinase reaction volume of 4 uL/ well. After 1 hour of room temperature incubation, 4 uL Kinase-Glo Plus reagent was added for a final assay volume of 8 uL/well. After 1 min, luminescence was detected with the ViewLux plate reader (Perkin Elmer, Waltham, MA) using a 1 sec exposure time and 2x binning settings.
row,SMILES,max response
1,Cn1c(NC2=NC3(CCCC3)C3=C(CCCC3=O)N2)nc2ccccc21,5.48% (inactive)
2,O=C1CCCC2=C1C1(CCOCC1)N=C(Nc1nc3ccccc3o1)N2,4.63% (inactive)
3,O=C1CCCC2=C1C1(CCCOC1)N=C(Nc1nc3ccccc3o1)N2 (stereo not drawn),3.35% (inactive)
4,Cc1ccc2oc(NC3=NC4(CCCC4)C4=C(CCCC4=O)N3)nc2c1,5.2% (inactive)
5,O=C1CCCC2=C1C1(CCCC1)N=C(Nc1nc3cc4ccccc4cc3o1)N2,5.94% (inactive)
6,O=C1CC(c2ccccc2)CC2=C1C1(CCCCC1)N=C(Nc1nc3ccccc3o1)N2 (stereo not drawn),5.2% (inactive)
7,O=C1CCCC2=C1C(c1ccc(Cl)cc1)N=C(Nc1nc3ccccc3o1)N2 (stereo not drawn),0.739% (inactive)
8,Cc1nc(Nc2nc3ccccc3o2)nc2c1C(=O)CC(C)(C)C2,-1.17% (inactive)
9,CC1(C)CC(=O)C2=C(C1)NC(Nc1nc3ccccc3o1)=NC2c1cccc(F)c1 (stereo not drawn),2.59% (inactive)
10,CC1(C)CC(=O)C2=C(C1)NC(Nc1nc3ccccc3o1)=NC2c1ccccc1 (stereo not drawn),1.82% (inactive)
11,O=C1CCCC2=C1[C@@]1(CCC(c3ccccc3)C1)N=C(Nc1nc3ccccc3o1)N2 (stereo partly drawn),3.98% (inactive)
12,CC1CCC2(C1)N=C(Nc1nc3ccccc3o1)NC1=C2C(=O)CCC1 (stereo not drawn),2.87% (inactive)
13,O=C1CCCC2=C1C1(CCCC1)N=C(Nc1nc3cc(-c4ccccc4)ccc3o1)N2,-2.69% (inactive)
14,COc1ccc(C2N=C(Nc3nc4ccccc4o3)NC3=C2C(=O)CC(C)(C)C3)cc1 (stereo not drawn),1.84% (inactive)
15,O=C1CCCC2=C1C1(CCS(=O)(=O)C1)N=C(Nc1nc3ccccc3o1)N2 (stereo not drawn),-0.863% (inactive)
16,O=C1CCC2=C1C1(CCCC1)N=C(Nc1nc3ccccc3o1)N2,2.86% (inactive)
17,COc1cccc(C2N=C(Nc3nc4ccccc4o3)NC3=C2C(=O)CC(C)(C)C3)c1 (stereo not drawn),0.986% (inactive)
18,CCC1CCC2(C1)N=C(Nc1nc3ccccc3o1)NC1=C2C(=O)CCC1 (stereo not drawn),0.524% (inactive) [middle of 5 runs]
19,O=C1CCCC2=C1C1(CCC1)N=C(Nc1nc3ccccc3o1)N2,4.72% (inactive)

row,SMILES,max response
1,O=C1CC(c2ccccc2)CC2=C1C1(CCCC1)N=C(Nc1nc3ccccc3o1)N2 (stereo not drawn),3.59% (inactive)
2,CC1(C)CC(=O)C2=C(C1)NC(Nc1nc3ccccc3o1)=NC21CCCC1,-5.27% (inactive)
3,O=C1CCCC2=C1C1(CCCC1)N=C(Nc1nc3ccccc3o1)N2,4.68% (inactive) and -2.85% (inactive)
4,CC1(C)CC(=O)C2=C(C1)NC(Nc1nc3ccccc3o1)=NC2c1ccccc1Cl (stereo not drawn),1.88% (inactive)
5,Cc1ccc(C2N=C(Nc3nc4ccccc4o3)NC3=C2C(=O)CC(C)(C)C3)cc1 (stereo not drawn),2.37% (inactive)
6,O=C1CCCC2=C1C1(CCSC1)N=C(Nc1nc3ccccc3o1)N2 (stereo not drawn),-0.317% (inactive)
7,O=C1CCCC2=C1C(c1ccccc1Cl)N=C(Nc1nc3ccccc3o1)N2 (stereo not drawn),-2.1% (inactive)
8,CC1(C)CC(=O)C2=C(C1)NC(Nc1nc3ccccc3o1)=NC2c1cccc(O)c1 (stereo not drawn),1.58% (inactive)
9,O=C1CCCC2=C1C1(CCCC1)N=C(Nc1nc3cc(Br)ccc3o1)N2,5.8% (inactive)
10,CC1(C)N=C(Nc2nc3ccccc3o2)NC2=C1C(=O)CCC2,3.59% (inactive)
11,O=C1CCCC2=C1C1(CCCC1)N=C(Nc1nc3cc(Cl)ccc3o1)N2,3.11% (inactive)
12,CC1(C)CC(=O)C2=C(C1)NC(Nc1nc3ccccc3o1)=NC2c1cccc(Cl)c1 (stereo not drawn),2.44% (inactive)
13,O=C1CCCC2=C1C1(CCCC1)N=C(Nc1nc3ccccc3n1Cc1ccccc1)N2,4.95% (inactive)
14,O=C1CCCC2=C1C1(CCCCC1)N=C(Nc1nc3ccccc3o1)N2,-0.522% (inactive)
15,CC1(C)CC(=O)C2=C(C1)NC(Nc1nc3ccccc3o1)=NC2c1cccnc1 (stereo not drawn),1.01% (inactive)
16,Cc1ccc2nc(NC3=NC4(CCCC4)C4=C(CCCC4=O)N3)oc2c1,7.12% (inactive)
17,O=C1CCCC2=C1C1(CCSCC1)N=C(Nc1nc3ccccc3o1)N2,-0.443% (inactive)
18,O=C1CCC2=C1C(c1ccccc1Cl)N=C(Nc1nc3ccccc3o1)N2 (stereo not drawn),-0.401% (inactive)
19,COc1ccccc1C1N=C(Nc2nc3ccccc3o2)NC2=C1C(=O)CC(C)(C)C2 (stereo not drawn),1.66% (inactive)

# — PubChem BioAssay AID2506 (National Center for Advancing Translational Sciences (NCATS), 2010)
